# In PubChem BioAssay (NCATS):
# Values joined by “and” are separate entries in the source; they are usually repeats but may differ in a detail not shown here. Equal entries are not always repeated. Inconclusive results are not listed. Entries that show only a call come without a potency. Active and inactive are the calls of the source. The call rests on the fitted dose curve; in most records, active means well fitted curve in the direction sought with a large enough effect; inconclusive means small, poorly fitted or top-dose-only effect, or another doubt; inactive means no such curve, though single readings can be large; an effect the other way counts as inactive or inconclusive.
# Columns and labels:
# [1] = biological target: Cellular tumor antigen p53 (Homo sapiens) (UniProt P04637); experiment: Primary qHTS for small molecule compounds that upregulate eGFP-tagged delta133p53alpha (in N-terminal) cells. (AID 2060322); settings: NCI-H358 eGFP-delta133p53alpha fluorescence, 24 h; activation: active compounds read high; further: nearly all actives have a fitted effect of over 75% in size; further: potency means the concentration at half of the fitted maximal effect; on activation: series mostly up to about 56 µM
# Summary of the method: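 NCI-H358 cells pre-induced 24 h with 10 ng/ml doxycycline to express N-terminal eGFP-delta133p53alpha, then dosed 24 h at 37C without doxycycline; fixed, Hoechst-stained, GFP intensity by laser scanning cytometry, normalized to DMSO (0%) and 57.5 uM 5-azacytidine (100%).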
# [2] = biological target: Aldehyde dehydrogenase, mitochondrial (Homo sapiens) (UniProt P05091); experiment: qHTS for Inhibitors of the Aldehyde Dehydrogenase Family (ALDH2) Primary screen (AID 2061308); further: nearly all actives have a fitted effect of over 55% in size
# [3] = biological target: Retinaldehyde dehydrogenase 3 (Homo sapiens) (UniProt P47895); experiment: qHTS for Inhibitors of the Aldehyde Dehydrogenase Family (ALDH1A3) Primary screen (AID 2061315)
# Cellular tumor antigen p53 (Homo sapiens), sequence (P04637 whole entry, looked up): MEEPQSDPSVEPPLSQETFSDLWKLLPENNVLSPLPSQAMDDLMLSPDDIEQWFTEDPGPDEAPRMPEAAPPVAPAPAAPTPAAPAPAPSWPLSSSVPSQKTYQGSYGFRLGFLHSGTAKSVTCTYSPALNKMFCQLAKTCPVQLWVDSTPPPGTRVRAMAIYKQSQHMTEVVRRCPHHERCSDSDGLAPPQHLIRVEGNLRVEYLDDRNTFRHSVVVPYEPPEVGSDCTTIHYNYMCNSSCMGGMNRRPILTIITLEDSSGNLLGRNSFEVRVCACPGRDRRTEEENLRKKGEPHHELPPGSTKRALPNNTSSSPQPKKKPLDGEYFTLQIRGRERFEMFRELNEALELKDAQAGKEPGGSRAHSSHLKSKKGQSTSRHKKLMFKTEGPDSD
Structure (SMILES),activation [1],"activity change, negative = inhibition [2]","activity change, negative = inhibition [3]",Potency [1],Potency [2],Potency [3]
O=C(O)Cc1cccc(-c2cc(CCCCCCc3ccc(O[C@H]4O[C@H](CO)[C@@H](O)[C@H](O)[C@@H]4O)c(-c4cccc(CC(=O)O)c4)c3)ccc2O[C@H]2O[C@H](CO)[C@@H](O)[C@H](O)[C@@H]2O)c1,4.33% (inactive),-4.79% [at 0.464 µM] (inactive),-13.7% [at 0.464 µM] (inactive),,,
CN(C)CCCn1cc(C2=C(c3c[nH]c4ccccc34)C(=O)NC2=O)c2ccccc21,,,,30.1 µM (active),inactive,inactive
CC(=O)O[C@H]1CC[C@@]2(CI)C(=CC[C@@H]3[C@@H]2CC[C@]2(C)[C@@H]([C@H](C)CCCC(C)C)CC[C@@H]32)C1,21.7% (inactive),-4.11% [at 11.2 µM] (inactive),5.91% [at 11.2 µM] (inactive),,,
CC(C)(O)c1ccc2c(c1)C(O)C[C@H]1[C@](C)(C(=O)O)CCC[C@]21C (stereo partly specified),3.57% (inactive),,,,inactive,inactive
C=C(C)C1CCC2(C(=O)O)CCC3(C)C(CCC4C5(C)C(C=O)C(O)C(C)(C)C5CCC43C)C12 (stereo unspecified),-19.8% (inactive),,,,inactive,inactive
CC1CCCC2OC2C(=O)c2c(O)cc(O)cc2CC(=O)O1 (stereo unspecified),16% (inactive),,,,inactive,inactive
CC1OC(OC2C(CO)OC(OCC3OC(OC(=O)C45CCC(C)(C)CC4C4=CCC6C7(C)CCC(OC8OC(CO)C(O)C(OC9OC(CO)C(O)C(O)C9O)C8O)C(C)(C)C7CCC6(C)C4(C)CC5)C(O)C(O)C3O)C(O)C2O)C(O)C(O)C1OC1OC(CO)C(O)C(O)C1O (stereo unspecified),-2.29% (inactive),-2.7% [at 11.2 µM] (inactive),7.19% [at 11.2 µM] (inactive),,,
CC(=O)O[C@H]1C[C@@H](O)C(C)(C)C2C[C@@H](OC(C)=O)[C@@]3(C)C4=CCC(C(CO)CC(O)C5OC5(C)C)[C@]4(C)CCC3[C@]21C (stereo partly specified),-9.16% (inactive),,,,inactive,inactive
CC1=CC[C@@]2(C)CC[C@@](O)(C(C)C)[C@@H]2[C@@H](O)C1,11.5% (inactive),,,,inactive,inactive
C=C1CCC2[C@@](C)(C=O)CCC[C@]2(C)[C@H]1CC/C(C)=C/CO (stereo partly specified),18.3% (inactive),,,,inactive,inactive
CC1(C)C[C@H](O)C[C@@]2(C)[C@H]1[C@H](O)C=C1COC(=O)[C@@]12O,6.11% (inactive),,,,inactive,inactive
COC(=O)[C@H](Cc1ccc([N+](=O)[O-])cc1)NC(=O)c1cccc2ccccc12,11.5% (inactive),,,,inactive,inactive
COC(=O)C1=CO[C@@H](O[C@@H]2O[C@H](CO)[C@@H](O)[C@H](O)[C@H]2O)[C@@H]2[C@@H](CO)[C@@H](O)C(O)[C@H]12 (stereo partly specified),-1.79% (inactive),,,,inactive,inactive
N#CCc1ccc(O)cc1O[C@@H]1O[C@H](CO)[C@@H](O)[C@H](O)[C@H]1O,-11.6% (inactive),,,,inactive,inactive
C=CC(C)(CC/C=C(\C)C(=O)OC)OC1OC(COC(=O)CC(C)(O)CC(=O)O)C(OC2OC(CO)C(O)C(O)C2O)C(O)C1O (stereo unspecified),-11.5% (inactive),,,,inactive,inactive
CC1(C)CC[C@]2(C(=O)O)CC[C@]3(C)C(=CCC4[C@@]5(C)C[C@H](O)[C@H](O[C@@H]6OC[C@H](O)[C@H](O)[C@H]6O)[C@@](C)(CO)C5CC[C@]43C)[C@@H]2C1 (stereo partly specified),-9.16% (inactive),,,,inactive,inactive
COc1ccc(F)cc1-c1cc(NC(=O)[C@@H]2CCCNC2)ncc1Cl,,,,0.269 µM (active),inactive,inactive
CC1(C)CC=C(c2cnc3ccccc3c2)c2cc(C(=O)Nc3ccc(C(=O)O)cc3)ccc21,3.34% (inactive),,,,inactive,inactive
CCC(C)C(=O)O[C@H]1[C@@H](O[C@H]2O[C@H](CO)[C@@H](O)[C@H](O)[C@H]2O)O[C@H](CO)[C@@H](O)[C@@H]1O (stereo partly specified),13.7% (inactive),,,,inactive,inactive
C=C(C)C(=O)OC1CC2(C)OC(=CC2=O)C(=C)CC2OC(=O)C(=C)C12 (stereo unspecified),,,,4.67 µM (active),inactive,inactive
COc1cc2ncnc(Nc3ccc(F)c(Cl)c3)c2cc1OCCCN1CCOCC1,-5.67% (inactive),,,,inactive,inactive
COc1cc(CN(CCN)C(=O)c2cccs2)ccc1OCc1ccccc1,24.3% (inactive),,,,inactive,inactive
O=C(OC1C=C(CO)C2C(OC3OC(CO)C(O)C(O)C3O)OC=CC12)c1ccc(O)cc1 (stereo unspecified),-16% (inactive),,,,inactive,inactive
C=C1CCC2[C@](C)(CCC[C@]2(C)C(=O)O)[C@H]1CC/C(C)=C/C(=O)OC (stereo partly specified),17.9% (inactive),,,,inactive,inactive
O=C(O)Cc1cn(C2OCC(O)C(O)C2O[C@@H]2O[C@H](CO)[C@@H](O)[C@H](O)[C@H]2O)c2ccccc12 (stereo partly specified),3.82% (inactive),,,,inactive,inactive
CC1CCCCCCCc2cc(O)cc(O)c2C(=O)O1 (stereo unspecified),-3.57% (inactive),,,,inactive,inactive

Structure (SMILES),activation [1],"activity change, negative = inhibition [2]","activity change, negative = inhibition [3]",Potency [1],Potency [2],Potency [3]
CCOC(=O)C(CCc1ccccc1)NC(C)C(=O)N1Cc2ccccc2CC1C(=O)O (stereo unspecified),-13.4% (inactive),,,,inactive,inactive
CCn1cc(C2=NOC(C(=O)Nc3c(C)n(C)n(-c4ccccc4)c3=O)C2)c(C)n1 (stereo unspecified),9% (inactive),,,,inactive,inactive
COc1ccc(C2(O)CCC(N3CC[C@@H](NC(=O)CNC(=O)c4cccc(C(F)(F)F)c4)C3)CC2)cn1 (stereo partly specified),19.6% (inactive),,,,inactive,inactive
CC1(C)C[C@@H]2[C@H](C1)[C@@]1(C)C[C@]13C(O)OC[C@]3(O)[C@H]2O (stereo partly specified),6.25% (inactive),,,,inactive,inactive
Cc1cccc(Nc2cc(Cl)nc(SCC(=O)O)n2)c1C,23.4% (inactive) and 14.3% (inactive),,,,inactive,inactive
C=C(CO)C12OC1C1(C)C(=CC2=O)C(O)C(O)CC1C (stereo unspecified),17.9% (inactive),,,,inactive,inactive
N#Cc1ccc(N2N=C3c4ccc(C(=O)O)cc4CC[C@@H]3[C@@H]2C2CCCC2)cc1Cl,-25% (inactive),,,,inactive,inactive
CCNC1(C(N)=O)CN(c2nc(C)nc3c(-c4ccc(Cl)cc4)c(-c4ccccc4Cl)nn23)C1,-0.333% (inactive),,,,inactive,inactive
CCC(C)C(=O)OC1CC(O)C23C4OCC5(C(O)CC2C1(C)C(O)O4)C3C(=O)CC1(C)C(c2ccoc2)CC2OC215 (stereo unspecified),22.1% (inactive),,,,inactive,inactive
CC(=C\C(C)O)/C=C(\C)C(=O)CC1CC(CC(N)=O)CC(=O)O1 (stereo unspecified),-16.8% (inactive),,,,inactive,inactive
C[C@H]1[C@H](C)CC[C@]2(C(=O)OC3OC(CO)C(O)C(O)C3O)CC[C@]3(C(=O)O)C(=CCC4[C@@]5(C)CC[C@H](O[C@@H]6O[C@@H](C)[C@H](OC7OC(CO)C(O)C(O)C7O)[C@@H](O)[C@H]6O)C(C)(C)C5CC[C@]43C)[C@H]12 (stereo partly specified),-9.92% (inactive),,,,inactive,inactive
O=C(Cn1c2ccccc2c2nc3n(c(=O)c21)CCS3)N1CCCC1,5.67% (inactive),,,,inactive,inactive
CCCN(CCc1ccsc1)C1CCc2c(O)cccc2C1 (stereo unspecified),2.68% (inactive),,,,inactive,inactive
CC1OC(OC2C(C)OC(OC3C(O)C(CO)OC(O[C@H]4CC[C@@]5(C)C(CC[C@]6(C)C5CC=C5C7[C@@H](C)[C@H](C)CC[C@]7(C(=O)O)CC[C@]56C(=O)O)C4(C)C)C3O)C(O)C2O)C(O)C(O)C1O (stereo partly specified),3.82% (inactive),,,,inactive,inactive
O=C(NCc1ccc(OC(F)(F)F)cc1)C1c2c(F)cccc2C(=O)N1CCc1ccccn1 (stereo unspecified),11.6% (inactive),,,,inactive,inactive
CC1C(=O)OCC2=CCN3CCC(OC(=O)C(C)(O)C1(C)O)C23 (stereo unspecified),-5.36% (inactive),,,,inactive,inactive
COC(=O)C1=COC(OC2OC(CO)C(O)C(O)C2O)C2C(COC(=O)/C=C/c3ccc(O)cc3)C(O)C(O)C12 (stereo unspecified),-6.87% (inactive),,,,inactive,inactive
C[C@@]12CC3(S(=O)(=O)O)OC(O1)[C@]1(COC(=O)c4ccccc4)[C@H]3C[C@]21O[C@@H]1O[C@H](CO)[C@@H](O)[C@H](O)[C@H]1O,14.5% (inactive),,,,inactive,inactive
CO[C@H]1C[C@@H]2CC[C@@H](C)[C@@](O)(O2)C(=O)C(=O)N2CCCC[C@H]2C(=O)O[C@H]([C@H](C)C[C@H]2CC[C@@H](OP(C)(C)=O)[C@H](OC)C2)CC(=O)[C@H](C)/C=C(\C)[C@@H](O)[C@@H](OC)C(=O)[C@H](C)C[C@H](C)/C=C/C=C/C=C/1C,11% (inactive),,,,inactive,inactive
C=C1C(=O)OC2/C=C(\CO)CC/C=C(\C=O)CC(OC(=O)CC(C)C)C12 (stereo unspecified),,,,14.8 µM (active),inactive,inactive
C=C1C(=O)O[C@@H]2[C@H]1CCC(C)=C(CCC(=O)O)[C@@]2(C)O,-18.3% (inactive),,,,inactive,inactive
C=C[C@]1(C)C[C@H](O)[C@@H]2[C@H](OC(=O)[C@@H]2C)C1/C(C)=C/O[C@@H]1O[C@H](CO)[C@@H](O)[C@H](O)[C@H]1O (stereo partly specified),-27.7% (inactive),,,,inactive,inactive
CC(=O)OC1(C)CC(O)C2(O)C=COC(OC3OC(CO)C(O)C(O)C3O)C12 (stereo unspecified),-16.8% (inactive),,,,inactive,inactive
Cc1cccc(-c2[nH]ncc2-c2ccnc3ccccc23)n1,8.93% (inactive),,,,inactive,inactive
COc1ccc(C#Cc2ccc(C(=O)N3CCC[C@@H](O)C3)c(F)c2)cc1,-8.04% (inactive),,,,inactive,inactive
CC(C)(O)C1CCC2(C)CCCC(C)(O)C2C1 (stereo unspecified),2.68% (inactive),,,,inactive,inactive
